This is a sample that favours compounds with a hit; in the whole collection about 11% have one here.
HEK cytotox: cytotoxic compounds in HEK 293 cells; 94,000 compounds, 6.6% hits; AID 1345083; Potency, µM (titrated, usually from 115 µM), actives largely listed as inhibitors; HEK 293 viability, ATP luminescence (CellTiter-Glo), 48-72 h; also: nearly all actives have a fitted effect of over 60% in size
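HEK 293 cells at 250 cells/well were exposed to compounds by pintool transfer for 48 or 72 hr at 37 degree Celsius, 5% CO2. Viability was read as ATP-coupled luminescence with CellTiter-Glo after 10 min at room temperature.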
NPR1 antag: human Npr1 receptor antagonism | 76,000 compounds, 1.6% hits | P16066 | Potency, µM (highest dose often 46.3 µM), most hits filed as inhibitors | HEK293 hNpr1 GloSensor cGMP, ANP-stimulated luminescence; calls by dose curve; also: nearly all actives have a fitted effect of over 60% in size
Target sequence (P16066 whole entry, looked up): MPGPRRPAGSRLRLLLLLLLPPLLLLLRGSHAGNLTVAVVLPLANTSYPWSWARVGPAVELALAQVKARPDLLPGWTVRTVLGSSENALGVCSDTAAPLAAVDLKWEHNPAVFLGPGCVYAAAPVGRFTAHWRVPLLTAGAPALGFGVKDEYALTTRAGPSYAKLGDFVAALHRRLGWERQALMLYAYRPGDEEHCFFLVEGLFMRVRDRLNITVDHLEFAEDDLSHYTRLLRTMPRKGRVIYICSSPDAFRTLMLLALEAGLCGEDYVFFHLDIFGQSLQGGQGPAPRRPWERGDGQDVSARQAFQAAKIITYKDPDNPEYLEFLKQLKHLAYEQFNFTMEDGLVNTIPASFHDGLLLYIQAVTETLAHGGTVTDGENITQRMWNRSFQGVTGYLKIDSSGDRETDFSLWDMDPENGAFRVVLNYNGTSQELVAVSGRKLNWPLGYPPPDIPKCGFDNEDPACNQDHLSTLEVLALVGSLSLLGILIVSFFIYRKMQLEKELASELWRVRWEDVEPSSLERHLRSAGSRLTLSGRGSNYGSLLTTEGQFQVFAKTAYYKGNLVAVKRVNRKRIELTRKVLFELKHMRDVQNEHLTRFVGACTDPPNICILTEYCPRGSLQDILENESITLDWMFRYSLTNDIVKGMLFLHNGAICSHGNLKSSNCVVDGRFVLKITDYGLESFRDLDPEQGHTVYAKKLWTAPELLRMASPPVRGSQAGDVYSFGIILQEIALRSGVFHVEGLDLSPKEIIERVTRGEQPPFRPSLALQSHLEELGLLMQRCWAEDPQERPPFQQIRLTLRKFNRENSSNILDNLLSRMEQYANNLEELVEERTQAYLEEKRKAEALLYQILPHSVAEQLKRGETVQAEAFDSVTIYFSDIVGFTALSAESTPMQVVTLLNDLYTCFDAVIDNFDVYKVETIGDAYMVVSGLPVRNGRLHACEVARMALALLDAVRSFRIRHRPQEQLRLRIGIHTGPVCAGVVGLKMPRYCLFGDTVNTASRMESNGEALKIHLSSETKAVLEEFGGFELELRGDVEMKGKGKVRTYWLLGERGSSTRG
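HEK293 cells stably expressing human Npr1 and cGMP GloSensor pGS-40F, loaded 2 h with 2% GloSensor reagent, given compound 30 min at room temperature. Luminescence read before and 20 min after 0.1 nM hNppA.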
FLuc inh: inhibitors of firefly (Photinus pyralis) luciferase; AID 1347043; P08659; purified P. pyralis luciferase, luminescence, biochemical; 76,000 compounds, 2.5% hits; Potency, µM (titrated, usually from 115 µM), hits mostly inhibitors; also: nearly all actives have a fitted effect of over 65% in size
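Inhibitors were tested against purified firefly luciferase in a biochemical, low-substrate format (both substrates at 10uM) and luminescence measured with a CCD imager.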
NIH3T3 tox: cytotoxic compounds in NIH 3T3 cells; NIH 3T3 viability, CellTiter-Glo ATP luminescence, 48-72 h; AID 1345082; Potency, µM (titrated, usually from 96.7 µM), hits mostly inhibitors; 94,000 compounds, 4.3% hits; also: nearly all actives have a fitted effect of over 55% in size
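First NIH 3T3 cells are plated at 400 cells/well; next compound is pinned in; then plates incubate 48 or 72 hr at 37 °C; finally CellTiter-Glo is added and luminescence read after 10 min.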
Each line names hits and unclear results; the compound was inactive in the other large screens. Unless noted, calls follow the shape of the dose curve; as a rule, active = well fitted curve in the direction sought with a large enough effect; inconclusive = small, poorly fitted or top-dose-only effect, or another doubt; inactive = no such curve, though single readings can be large; an effect the other way counts as inactive or inconclusive.

COc1cccc(CNC(=O)C2CCN(c3nc4ncccc4o3)CC2)c1	none (no result: NPR1 antag, FLuc inh)
COCCNC(=O)c1ccc(OC2CCN(Cc3ncc[nH]3)CC2)c(Cl)c1	none
COc1ccc(N2CC3(COCC2=O)CN(c2ccc(C(F)(F)F)cn2)C3)cn1	NIH3T3 tox 40µM
COc1ccc(-c2nn(-c3ccccc3C)cc2CN(C)C(C)c2ccncn2)cc1F (centres undefined)	none
CN(C)c1ncc2c(n1)C(C)(C(=O)NCc1cccc(F)c1)CCC2 (centres undefined)	HEK cytotox inconclusive, NIH3T3 tox inconclusive
COc1ccccc1-c1cc(C(=O)NC2CCCCCC2)c2cnn(C)c2n1	HEK cytotox inconclusive (no result: NPR1 antag, FLuc inh)
O=S(=O)(Cc1ccccc1)Nc1cnc2c(c1)CCC2	none (no result: NPR1 antag, FLuc inh)
Cc1cc2cc(-c3c(C)noc3C)nc(-c3cccc([S+](C)(=O)[O-])c3)c2o1	HEK cytotox inconclusive, NIH3T3 tox 11µM
O=C(C1CCCN1C(=O)C1CC1)N1CCC(N2Cc3cccn3C2=O)CC1 (centres undefined)	none (no result: NPR1 antag, FLuc inh)
Cc1noc(C2CC3(CCN(C(=O)COc4ccccc4)CC3)CN2C)n1 (centres undefined)	none (no result: NPR1 antag, FLuc inh)
Cc1ccc([S+](=O)([O-])c2nnn3c2nc(NCc2ccncc2)c2ccccc23)cc1	none (no result: NPR1 antag, FLuc inh)
Cc1ccc(CNC(=O)c2ccc3c(c2)CN(Cc2cc(F)c(F)c(F)c2)CCO3)cc1	HEK cytotox 35.5µM, NIH3T3 tox inconclusive
Cc1noc(C)c1S(=O)(=O)N1CCC2(CC1)NCCc1c2[nH]c2ccccc12	HEK cytotox inconclusive, NIH3T3 tox inconclusive
COCCN1CCC2(C1)CN(C)c1ccc(C(=O)NCc3ccccc3)cc12 (centres undefined)	HEK cytotox inconclusive, FLuc inh 20µM, NIH3T3 tox inconclusive
c1ccc(CN2Cc3[nH]cnc3C[C@H]2c2nc(-c3ccccn3)no2)cc1	none
COC(=O)c1ccc2nc(C[C@@H]3C[C@@H](C(C)C)[C@H](CNCc4ccccc4O)C=C3C)[nH]c2c1	HEK cytotox 22µM, NPR1 antag inconclusive, NIH3T3 tox 20µM
COc1ccc(-c2ccnc3nc(Cc4cc(F)cc(F)c4)nn23)c(F)c1	HEK cytotox 39.8µM, NIH3T3 tox inconclusive
CNC(=O)[C@H]1C[C@]2(CCCCN(C)C2=O)N(C(C)=O)[C@H]1c1ccco1	HEK cytotox inconclusive (no result: NPR1 antag, FLuc inh)
Cc1nc(-c2cccc(Cl)c2)n(CC(=O)Nc2ccccc2F)c(=O)c1CCO	HEK cytotox 45µM, NIH3T3 tox inconclusive
COC1CN(c2cccc(F)c2)C12CCN(C(=O)COc1ccccc1)CC2 (centres undefined)	HEK cytotox 89µM, NIH3T3 tox inconclusive
c1ccc(-c2cn3c(n2)CO[C@@H](CNCc2ccc4ccccc4n2)C3)cc1	HEK cytotox inconclusive, NIH3T3 tox inconclusive
COC(=O)CNC(=O)C1CN(S(=O)(=O)c2cccs2)CC12CCCCC2 (centres undefined)	none
OCC1CN(Cc2ccc(Br)cc2)CC12CCNCC2 (centres undefined)	HEK cytotox 40µM, NIH3T3 tox 40µM
COc1ccc2[nH]c3c(c2c1)CCNC31CCN(Cc2ccc(F)cc2F)CC1	HEK cytotox inconclusive, NIH3T3 tox inconclusive
OCC1COCCN(Cc2csc(-c3ccc(C(F)(F)F)cc3)n2)C1 (centres undefined)	HEK cytotox inconclusive, FLuc inh inconclusive, NIH3T3 tox inconclusive
COc1ccc(C(=O)N2CCC(N3C(=O)c4c(c(C)nn4-c4ccccc4)C3C3CC3)C2)cc1 (centres undefined)	HEK cytotox 45µM, NIH3T3 tox inconclusive (no result: NPR1 antag, FLuc inh)
CC(C)CNC(=O)c1cn2cc(-c3ccccc3)sc2n1	HEK cytotox 71µM, NIH3T3 tox inconclusive (no result: NPR1 antag, FLuc inh)
O=C([C@@H]1C[C@H](c2ccc(F)cc2)N(Cc2ccccc2Cl)C1)N1CCOCC1	HEK cytotox inconclusive, NIH3T3 tox 89µM
COc1ccccc1Nc1ccnc(N2CCN(C(=O)c3ccc(F)cc3)CC2)n1	HEK cytotox 50µM, NIH3T3 tox 22µM (no result: NPR1 antag, FLuc inh)
CCN1c2cc(C(=O)Nc3cccc(F)c3)ccc2C(=O)N2CCCCC21 (centres undefined)	HEK cytotox inconclusive, FLuc inh inconclusive, NIH3T3 tox inconclusive
Cc1ccc(-c2cn3c(n2)CO[C@@H](CNC(C)C)C3)cc1	HEK cytotox inconclusive, FLuc inh 40µM, NIH3T3 tox inconclusive
CC(C)NC(=O)c1cccc2c1CCN2C(=O)C1CC1	NIH3T3 tox inconclusive
CNC(=O)c1cc(C)nc2onc(C3CCN(C(=O)N(C)C)C3)c12 (centres undefined)	none (no result: NPR1 antag, FLuc inh)
CC1(C)C(=O)N(Cc2ccccc2)[C@H]2CN(CC3CCOCC3)C[C@H]2[S+]1(=O)[O-]	NIH3T3 tox inconclusive
Cc1ccc(-n2nc(C)c([C@H]3C=C[C@@H](OC(=O)Nc4ccc(C(C)C)cc4)C3)c2C)cc1Cl	HEK cytotox 28µM, NIH3T3 tox inconclusive
